Measured values: PubChem BioAssay
For some of these results: Entries with a potency or affinity are not part of this list. Activity calls are given as the source filed them.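 The calls were made as follows, unless noted: active = primary screen inhibitor hit that blocks the TRPC4 channel at some tested dose, yielding a dose curve; inactive = the rest.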

Columns and labels:
[1] = system: TRPC4 beta (transient receptor potential cation channel C4), mouse; experiment: TRPC4 cation channel opening, retest – cell-based, Fluo4 calcium, HEK293 TRPC4beta/mu-opioid, duplicates, 10 µM, confirmation (AID 2426;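 active = fluorescence ratio normalized to control raised more than 50% in primary screen plus both repeat runs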); conditions: Fluo4 calcium fluorescence, at 10 µM; stronger effect = higher value
[2] = system: transient receptor potential cation channel C4 beta (TRPC4), mouse; experiment: TRPC4 cation channel opening, second retest – cell-based, second round, Fluo4, HEK293 TRPC4beta/mu-opioid, 1 µM, confirmation (AID 2461;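 active = primary screen active and over 50% activation in each of two duplicate runs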); conditions: Fluo4 calcium fluorescence, at 1 µM; stronger effect = higher value
[3] = system: TRPC4 (transient receptor potential cation channel C4 beta), mouse; experiment: potentiation of DAMGO EC20 TRPC4 response – cell-based, second round, Fluo-4, HEK293 TRPC4beta/mu-opioid, 1 µM, confirmation (AID 2554;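 active = primary screen hit whose fluorescence ratio, in both repeats, exceeds the weak agonist control mean by 3 SD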); conditions: DAMGO EC20, Fluo-4 calcium flux, at 1 µM; stronger effect = higher value
[4] = system: TRPC4 beta (transient receptor potential cation channel C4), mouse; experiment: potentiation of DAMGO EC20 TRPC4 response – cell-based, Fluo-4, HEK293 TRPC4beta/mu-opioid, confirmation (AID 2555;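 active = primary screen hit whose calcium fluorescence ratio, in both repeats, exceeds the weak agonist control mean by 3 SD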); conditions: DAMGO EC20, Fluo-4 calcium flux, at 10 µM; stronger effect = higher value
[5] = target: Short transient receptor potential channel 4 (Mus musculus) (UniProt Q9QUQ5); experiment: blockers of DAMGO-evoked TRPC4 calcium flux – cell-based, Fluo4, HEK293 TRPC4beta/mu-opioid, confirmation (AID 2636;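 active = calcium signal cut by more than 3 SD below the full-agonist control yet still positive, in both repeats and the earlier primary screen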); conditions: at 10 µM; stronger effect = higher value
Short transient receptor potential channel 4 (Mus musculus), sequence (Q9QUQ5 whole entry, looked up): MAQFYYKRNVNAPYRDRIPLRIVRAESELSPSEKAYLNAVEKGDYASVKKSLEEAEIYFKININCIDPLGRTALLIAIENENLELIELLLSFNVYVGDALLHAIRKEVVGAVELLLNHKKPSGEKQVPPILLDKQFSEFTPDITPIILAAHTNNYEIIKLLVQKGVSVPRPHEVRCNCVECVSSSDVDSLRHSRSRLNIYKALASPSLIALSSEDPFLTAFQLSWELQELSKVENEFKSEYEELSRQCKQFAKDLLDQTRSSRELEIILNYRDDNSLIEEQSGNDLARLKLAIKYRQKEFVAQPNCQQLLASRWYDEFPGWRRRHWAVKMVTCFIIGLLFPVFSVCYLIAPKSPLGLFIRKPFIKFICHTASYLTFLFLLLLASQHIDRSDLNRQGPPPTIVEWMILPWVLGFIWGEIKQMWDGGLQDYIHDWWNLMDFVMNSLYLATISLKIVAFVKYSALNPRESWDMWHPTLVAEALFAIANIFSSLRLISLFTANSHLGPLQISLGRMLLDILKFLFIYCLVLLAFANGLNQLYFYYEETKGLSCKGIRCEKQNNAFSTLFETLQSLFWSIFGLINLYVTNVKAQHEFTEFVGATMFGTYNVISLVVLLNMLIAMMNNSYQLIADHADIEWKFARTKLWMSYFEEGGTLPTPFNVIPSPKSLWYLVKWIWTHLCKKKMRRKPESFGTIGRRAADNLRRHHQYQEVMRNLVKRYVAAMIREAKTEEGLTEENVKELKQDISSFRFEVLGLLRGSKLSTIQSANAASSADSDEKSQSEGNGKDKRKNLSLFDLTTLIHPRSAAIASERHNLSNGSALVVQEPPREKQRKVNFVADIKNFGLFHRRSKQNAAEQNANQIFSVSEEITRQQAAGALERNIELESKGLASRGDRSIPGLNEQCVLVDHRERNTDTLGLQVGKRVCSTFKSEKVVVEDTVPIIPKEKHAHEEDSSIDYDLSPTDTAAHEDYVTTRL

[6] = target: Short transient receptor potential channel 4 (Mus musculus) (UniProt Q9QUQ5); experiment: blockers of DAMGO-evoked TRPC4 calcium flux – cell-based, second round, Fluo4, HEK293 TRPC4beta/mu-opioid, 1 µM, confirmation (AID 2637;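 active = calcium signal ratio cut to more than 3 SD under the fully stimulated control mean yet still positive, in both repeats and the primary screen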); conditions: at 1 µM; stronger effect = higher value
[7] = target: Short transient receptor potential channel 4 (Mus musculus) (UniProt Q9QUQ5); experiment: calcium entry via TRPC4 opening agents – cell-based, HEK293 TRPC4/mu-opioid, Fluo-4 calcium, dose response (AID 434937;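 active = primary screen activator hit with a dose response curve and TRPC4 channel activation at any tested dose; inactive = no activation, no dose response, or not a primary hit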)
[8] = target: Short transient receptor potential channel 4 (Mus musculus) (UniProt Q9QUQ5); experiment: potentiation of DAMGO-evoked TRPC4 calcium signal – cell-based, HEK293 TRPC4/mu-opioid, Fluo-4 calcium, EC20 DAMGO, dose response (AID 434941;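 active = earlier screen potentiator hit that boosts the TRPC4 ion channel at some dose, with a dose response; inactive = no potentiation, no dose response, or not a prior hit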;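 also: calcium entry triggered by an EC20 dose of DAMGO at the co-expressed mu-opioid receptor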)
[9] = target: Short transient receptor potential channel 4 (Mus musculus) (UniProt Q9QUQ5); experiment: block of DAMGO-driven TRPC4 calcium entry – cell-based, HEK293 TRPC4/mu-opioid, Fluo-4 calcium, dose response (AID 434942)
[10] = target: Short transient receptor potential channel 6 (Mus musculus) (UniProt Q61143); experiment: TRPC6 blockade by TRPC4 inhibitor hits – cell-based, HEK293, membrane potential dye, duplicate, selectivity assay for TRPC4 inhibitor project, confirmation (AID 434948;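 active = active in primary screen and both duplicates, each dropping signal beyond three positive-control SD with fluorescence still positive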); conditions: HEK293 TRPC6, membrane potential dye fluorescence, at 10 µM, stimulated with maximal-effect acetylcholine; stronger effect = higher value
Short transient receptor potential channel 6 (Mus musculus), sequence (Q61143 whole entry, looked up): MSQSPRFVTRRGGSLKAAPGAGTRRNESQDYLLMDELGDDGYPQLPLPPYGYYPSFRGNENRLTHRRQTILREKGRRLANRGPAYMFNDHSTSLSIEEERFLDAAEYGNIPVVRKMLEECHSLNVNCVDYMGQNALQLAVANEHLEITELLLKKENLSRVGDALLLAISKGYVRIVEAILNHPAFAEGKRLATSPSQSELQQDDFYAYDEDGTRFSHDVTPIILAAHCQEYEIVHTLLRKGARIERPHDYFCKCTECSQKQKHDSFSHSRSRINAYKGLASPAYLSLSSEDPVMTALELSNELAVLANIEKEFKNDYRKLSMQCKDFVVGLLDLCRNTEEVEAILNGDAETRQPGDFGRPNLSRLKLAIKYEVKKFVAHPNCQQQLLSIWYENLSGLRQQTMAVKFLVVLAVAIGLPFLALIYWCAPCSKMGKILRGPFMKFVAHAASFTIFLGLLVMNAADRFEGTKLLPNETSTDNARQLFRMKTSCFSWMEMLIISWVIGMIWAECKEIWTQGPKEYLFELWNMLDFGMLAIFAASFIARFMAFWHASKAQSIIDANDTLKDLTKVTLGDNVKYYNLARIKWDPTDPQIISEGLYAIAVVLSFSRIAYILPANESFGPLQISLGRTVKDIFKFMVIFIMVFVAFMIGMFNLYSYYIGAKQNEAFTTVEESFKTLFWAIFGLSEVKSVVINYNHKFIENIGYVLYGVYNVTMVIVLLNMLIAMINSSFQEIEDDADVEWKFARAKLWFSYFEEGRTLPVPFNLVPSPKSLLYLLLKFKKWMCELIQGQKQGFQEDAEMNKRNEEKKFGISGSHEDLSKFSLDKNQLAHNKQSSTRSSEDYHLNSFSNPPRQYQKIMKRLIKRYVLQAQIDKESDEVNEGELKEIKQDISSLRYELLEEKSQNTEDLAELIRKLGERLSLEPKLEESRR

[11] = target: Short transient receptor potential channel 6 (Mus musculus) (UniProt Q61143); experiment: TRPC6 opening by TRPC4 activator hits – cell-based, HEK293, membrane potential dye, duplicate, selectivity assay for TRPC4 activator project, confirmation (AID 434950;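 active = membrane potential signal rise above negative control mean plus 3 SD in both duplicates, also active in the earlier TRPC4 screen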); conditions: HEK293 TRPC6, membrane potential fluorescence, at 10 µM; activation: stronger effect = higher value; outcome: activation
[12] = target: Short transient receptor potential channel 6 (Mus musculus) (UniProt Q61143); experiment: positive modulators of mouse TRPC6 channel – HEK293 cells, membrane potential dye, duplicate, selectivity assay for TRPC4 potentiator project, confirmation (AID 434952;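 active = compound raising the membrane signal above positive-control mean plus 3 SD in both repeats, and a primary screen hit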); conditions: HEK293 TRPC6, membrane potential dye fluorescence, at 10 µM, maximal acetylcholine added after compound; stronger effect = higher value
[13] = target: Short transient receptor potential channel 4 (Mus musculus) (UniProt Q9QUQ5); experiment: calcium flux activators in TRPC4/5HT1a cells, counter-screen for TRPC4 activator project, cell-based, second counter screen, HEK293 TRPC4/5HT1a, Fluo-4 (AID 434977;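 active = calcium signal rise above buffer-control mean plus 5 SD in both duplicates, and also a hit in the primary screen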); conditions: Fluo-4 calcium flux, at 10 µM; stronger effect = higher value
[14] = serotonin-gated TRPC4 signal block – cell-based, second counter screen, HEK293 TRPC4/5HT1a, Fluo-4, counter-screen for TRPC4 inhibitor project, confirmation (AID 434978;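 active = primary screen active whose calcium signal fell more than 3 SD beyond the full-serotonin control mean in both duplicate plates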;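 as to outcome: serotonin given first at submaximal then at maximal dose after compound preincubation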); conditions: Fluo-4 calcium flux, at 10 µM, serotonin added to trigger calcium flux; stronger effect = higher value
[15] = system: TRPC4 (mouse), co-expressed with 5HT1a in HEK293; experiment: enhancement of serotonin-evoked TRPC4 response – cell-based, second counter screen, HEK293 TRPC4/5HT1a, Fluo-4, counter-screen for TRPC4 potentiator project, confirmation (AID 434979;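 active = signal rise over 3 SD above mean of control wells given weak agonist, in both repeats and first screen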); conditions: Fluo-4 calcium flux, at 10 µM, serotonin added at its EC20 dose; stronger effect = higher value
[16] = nonspecific calcium rise without TRPC4 – cell-based, HEK293 mu-opioid receptor line, counter-screen for TRPC4 activator project, confirmation (AID 449723;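 active = hit in primary screen, with calcium signal over 5 SD above buffer well mean in both duplicates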;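 also: counter screen cells carry the mu-opioid receptor alone and lack TRPC4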); conditions: HEK293 mu-opioid cells, Fluo-4 calcium fluorescence, at 10 µM; stronger effect = higher value
[17] = nonspecific potentiation of DAMGO calcium response – cell-based, HEK293 mu-opioid receptor line, counter-screen for TRPC4 allosteric potentiator project, confirmation (AID 449724;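 active = calcium signal rise more than 3 SD above the low-dose agonist control mean, in both duplicate plates and the primary screen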); conditions: HEK293 mu-opioid receptor cells, Fluo-4 calcium flux, at 10 µM, compound added before EC20 DAMGO stimulus; stronger effect = higher value
[18] = nonspecific flux increase, KCNQ1-free cells – parental CHO cells, counter-screen for KCNQ1 potentiator project (AID 493006;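 active = duplicate-averaged activation above buffer control mean plus 5 SD of those controls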;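 as to activation: fluorescence ratio of max minus min over baseline after K+ and Tl+ depolarization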); conditions: parental CHO-K1 cells, FluxOR thallium flux, at 10 µM; stronger effect = higher value
[19] = target: Potassium voltage-gated channel subfamily KQT member 1 (Homo sapiens) (UniProt P51787); experiment: enhancement of KCNQ1 channel thallium flux – FluxOR thallium flux, CHO cells, duplicates, confirmation (AID 493007;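 active = potentiation averaged over duplicate wells exceeding buffer-only control mean by more than 3 SD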;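 as to outcome: cells depolarized by a potassium plus thallium sulfate stimulus after compound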;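 as to potentiation: 0% = buffer-only wells and 100% = R-L3 activator control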); conditions: KCNQ1 cell line, FluxOR thallium flux fluorescence, at 10 µM; stronger effect = higher value, % of reference activator effect, buffer zero
Potassium voltage-gated channel subfamily KQT member 1 (Homo sapiens), sequence (P51787 whole entry, looked up): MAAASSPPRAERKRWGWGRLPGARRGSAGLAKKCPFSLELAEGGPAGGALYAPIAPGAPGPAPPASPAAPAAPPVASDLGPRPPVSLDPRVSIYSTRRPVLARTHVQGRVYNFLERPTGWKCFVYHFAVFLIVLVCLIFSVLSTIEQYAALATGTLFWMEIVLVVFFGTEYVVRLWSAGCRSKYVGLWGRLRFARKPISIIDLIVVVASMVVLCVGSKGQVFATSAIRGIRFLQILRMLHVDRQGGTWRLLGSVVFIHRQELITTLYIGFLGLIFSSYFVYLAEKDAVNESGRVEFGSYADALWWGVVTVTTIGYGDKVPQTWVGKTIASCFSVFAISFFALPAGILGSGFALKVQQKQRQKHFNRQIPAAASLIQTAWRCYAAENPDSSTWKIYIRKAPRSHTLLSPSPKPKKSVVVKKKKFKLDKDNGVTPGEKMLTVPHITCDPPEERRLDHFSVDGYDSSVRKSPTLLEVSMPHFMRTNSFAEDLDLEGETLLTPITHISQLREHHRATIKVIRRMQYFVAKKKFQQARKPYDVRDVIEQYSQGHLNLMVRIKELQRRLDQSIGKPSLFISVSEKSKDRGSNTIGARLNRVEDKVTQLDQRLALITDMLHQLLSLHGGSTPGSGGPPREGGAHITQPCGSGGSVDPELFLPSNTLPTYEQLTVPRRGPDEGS

[20] = target: Potassium voltage-gated channel subfamily KQT member 2 (Rattus norvegicus) (UniProt O88943); experiment: KCNQ2 thallium flux enhancement – KCNQ2-CHO-K1 cells, selectivity assay for KCNQ1 potentiator project (AID 493009;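 active = mean duplicate potentiation above the buffer control mean plus 5 SD of buffer wells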;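 also: assay conditions were tuned for KCNQ1 rather than KCNQ2 modulators; signal is max minus min fluorescence divided by baseline after thallium stimulus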); conditions: FluxOR thallium flux fluorescence, at 10 µM; stronger effect = higher value, scaled: buffer 0, activator control 100
Potassium voltage-gated channel subfamily KQT member 2 (Rattus norvegicus), sequence (O88943 whole entry, looked up): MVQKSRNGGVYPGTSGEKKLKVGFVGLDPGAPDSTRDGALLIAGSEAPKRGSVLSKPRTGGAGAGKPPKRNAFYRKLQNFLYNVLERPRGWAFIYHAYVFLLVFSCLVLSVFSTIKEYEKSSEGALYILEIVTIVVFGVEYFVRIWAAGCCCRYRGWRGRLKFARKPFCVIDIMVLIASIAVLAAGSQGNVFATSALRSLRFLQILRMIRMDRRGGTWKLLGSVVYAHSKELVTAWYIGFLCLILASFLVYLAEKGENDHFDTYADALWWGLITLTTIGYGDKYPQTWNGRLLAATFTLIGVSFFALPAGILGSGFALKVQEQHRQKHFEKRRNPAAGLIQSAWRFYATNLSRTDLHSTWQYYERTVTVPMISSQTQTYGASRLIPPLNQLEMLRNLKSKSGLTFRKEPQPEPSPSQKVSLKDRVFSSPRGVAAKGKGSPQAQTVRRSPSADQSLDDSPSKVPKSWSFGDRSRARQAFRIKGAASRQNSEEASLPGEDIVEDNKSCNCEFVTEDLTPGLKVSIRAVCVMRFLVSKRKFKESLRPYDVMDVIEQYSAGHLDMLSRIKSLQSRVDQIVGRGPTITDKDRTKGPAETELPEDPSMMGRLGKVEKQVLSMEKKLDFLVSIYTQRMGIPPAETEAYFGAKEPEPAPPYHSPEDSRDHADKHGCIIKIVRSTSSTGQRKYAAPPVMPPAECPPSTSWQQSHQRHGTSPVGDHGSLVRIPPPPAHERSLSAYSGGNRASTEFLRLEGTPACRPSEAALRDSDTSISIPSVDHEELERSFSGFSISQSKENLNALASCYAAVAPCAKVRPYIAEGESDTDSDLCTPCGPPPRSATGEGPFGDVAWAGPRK

Cc1nn(-c2cc(C(F)(F)F)ccc2Cl)c2nc(C(Cl)(Cl)Cl)[nH]c(=O)c12
inactive: outcome [1] | outcome [2] | outcome [3] | outcome [4] | outcome [5] | outcome [6] | outcome [7] | outcome [8] | outcome [9] | outcome [10] | outcome [11] | outcome [12] | outcome [13] | outcome [14] | outcome [15] | outcome [16] | outcome [17]
active: activation [18] 191% | potentiation [19] 52.5% | potentiation [20] 218%

CN1CCN(Cc2cccc(Oc3ccc(Cl)cc3)c2)CC1
inactive: outcome [1] | outcome [2] | outcome [4] | outcome [5] | outcome [6] | outcome [7] | outcome [8] | outcome [9] | outcome [10] | outcome [11] | outcome [12] | outcome [13] | outcome [14] | outcome [16] | outcome [17]
active: potentiation [3] 22% | potentiation [15] 15.1%

Cc1cc(N2CCN(C)CC2)n2cc(-c3ccc(F)cc3)nc2n1
active: potentiation [3] 11% | potentiation [15] 26.1%
inactive: outcome [1] | outcome [2] | outcome [4] | outcome [5] | outcome [6] | outcome [7] | outcome [8] | outcome [9] | outcome [10] | outcome [11] | outcome [12] | outcome [13] | outcome [14] | outcome [16] | outcome [17]

CCc1c(C)nc2ccc(Br)cc2c1SCCC#N
inactive: outcome [1] | outcome [2] | outcome [3] | outcome [4] | outcome [5] | outcome [6] | outcome [7] | outcome [8] | outcome [9] | outcome [10] | outcome [11] | outcome [12] | outcome [13] | outcome [14] | outcome [15] | outcome [16] | outcome [17]

COc1cc(NC(=O)CSc2ncnc3sc4c(c23)CCC(C)C4)c(C(=O)O)cc1OC (stereo unspecified)
inactive: outcome [1] | outcome [2] | outcome [3] | outcome [4] | outcome [6] | outcome [7] | outcome [8] | outcome [9] | outcome [10] | outcome [11] | outcome [12] | outcome [13] | outcome [14] | outcome [15] | outcome [16] | outcome [17]
active: inhibition [5] 91% | activation [18] 450% | potentiation [19] 297% | potentiation [20] 506%

Cc1ccc2c(c1)C1CN(C)CCC1N2C(=S)NC(=O)c1ccc(Br)cc1 (stereo unspecified)
inactive: outcome [1] | outcome [2] | outcome [3] | outcome [5] | outcome [6] | outcome [7] | outcome [8] | outcome [9] | outcome [10] | outcome [11] | outcome [12] | outcome [13] | outcome [14] | outcome [16] | outcome [17]
active: potentiation [4] 15% | potentiation [15] 23.8% | activation [18] 170% | potentiation [19] 41% | potentiation [20] 200%

CCN1CCN(c2ccc(S(=O)(=O)N3CCCCC3)cc2NC(=O)c2cccc(C(F)(F)F)c2)CC1
inactive: outcome [1] | outcome [2] | outcome [3] | outcome [5] | outcome [6] | outcome [7] | outcome [8] | outcome [9] | outcome [10] | outcome [11] | outcome [12] | outcome [13] | outcome [14] | outcome [16] | outcome [17]
active: potentiation [4] 21% | potentiation [15] 21.1%

COc1ccc(/C=N/NC(=O)c2ccc(F)cc2)cc1CN1CCc2cc(OC)c(OC)cc2C1C (stereo unspecified)
inactive: outcome [1] | outcome [2] | outcome [3] | outcome [4] | outcome [6] | outcome [7] | outcome [8] | outcome [9] | outcome [10] | outcome [11] | outcome [12] | outcome [13] | outcome [14] | outcome [15] | outcome [16] | outcome [17]
active: inhibition [5] 86%

COc1ccc(NS(=O)(=O)c2ccc3ccccc3c2)c2ncccc12
inactive: outcome [1] | outcome [2] | outcome [3] | outcome [4] | outcome [5] | outcome [6] | outcome [7] | outcome [8] | outcome [9] | outcome [10] | outcome [11] | outcome [12] | outcome [13] | outcome [14] | outcome [15] | outcome [16] | outcome [17] | outcome [18]
active: potentiation [19] 49% | potentiation [20] 172%

O=[N+]([O-])c1ccc(N2CCCC2)nc1N1CCCC1
inactive: outcome [1] | outcome [2] | outcome [3] | outcome [4] | outcome [5] | outcome [6] | outcome [7] | outcome [8] | outcome [9] | outcome [10] | outcome [11] | outcome [12] | outcome [13] | outcome [14] | outcome [15] | outcome [16] | outcome [17]

O=C(CN1CCCC1)N1c2ccccc2Sc2ccc(C(F)(F)F)cc21
inactive: outcome [1] | outcome [2] | outcome [3] | outcome [4] | outcome [5] | outcome [6] | outcome [7] | outcome [8] | outcome [9] | outcome [10] | outcome [11] | outcome [12] | outcome [13] | outcome [14] | outcome [15] | outcome [16] | outcome [17]

CN(C)CCCN(C(=O)CCc1ccccc1)c1nc2ccc(F)cc2s1
inactive: outcome [1] | outcome [2] | outcome [3] | outcome [4] | outcome [5] | outcome [6] | outcome [7] | outcome [8] | outcome [9] | outcome [10] | outcome [11] | outcome [12] | outcome [13] | outcome [14] | outcome [15] | outcome [16] | outcome [17] | outcome [18] | outcome [19] | outcome [20]

Cc1oc2c(c1C(=O)c1ccccc1)C(=O)C(=O)c1ccccc1-2
active: inhibition [5] 68% | inhibition [14] 30.8%
inactive: outcome [1] | outcome [2] | outcome [3] | outcome [4] | outcome [6] | outcome [7] | outcome [8] | outcome [9] | outcome [10] | outcome [11] | outcome [12] | outcome [13] | outcome [15] | outcome [16] | outcome [17]

CCN(CC)c1ncnc2sc3c(c12)CCC3
inactive: outcome [1] | outcome [2] | outcome [3] | outcome [4] | outcome [5] | outcome [6] | outcome [7] | outcome [8] | outcome [9] | outcome [10] | outcome [11] | outcome [12] | outcome [13] | outcome [14] | outcome [15] | outcome [16] | outcome [17] | outcome [18] | outcome [19] | outcome [20]
